Hit rate of the full screen: of about 47,000 compounds, about 3,100 (6.6%) were called active. The sample holds actives, similar compounds and a random draw of the others, so the mix is not that of the screen. No stated cut-off is given here; in the data, active means inhibition above about 30%; inactive means the rest.
Biological target: Ubiquitin carboxyl-terminal hydrolase 17-like protein 5 (Homo sapiens) (UniProt A8MUK1)
Assay: inhibitors of human USP17 deubiquitinase (AID 1645855)
Settings: purified USP17, Ub-rhodamine cleavage fluorescence, 3 h; at 50 µM; stronger effect = higher value

Ubiquitin carboxyl-terminal hydrolase 17-like protein 5 (Homo sapiens), sequence (A8MUK1 whole entry, looked up): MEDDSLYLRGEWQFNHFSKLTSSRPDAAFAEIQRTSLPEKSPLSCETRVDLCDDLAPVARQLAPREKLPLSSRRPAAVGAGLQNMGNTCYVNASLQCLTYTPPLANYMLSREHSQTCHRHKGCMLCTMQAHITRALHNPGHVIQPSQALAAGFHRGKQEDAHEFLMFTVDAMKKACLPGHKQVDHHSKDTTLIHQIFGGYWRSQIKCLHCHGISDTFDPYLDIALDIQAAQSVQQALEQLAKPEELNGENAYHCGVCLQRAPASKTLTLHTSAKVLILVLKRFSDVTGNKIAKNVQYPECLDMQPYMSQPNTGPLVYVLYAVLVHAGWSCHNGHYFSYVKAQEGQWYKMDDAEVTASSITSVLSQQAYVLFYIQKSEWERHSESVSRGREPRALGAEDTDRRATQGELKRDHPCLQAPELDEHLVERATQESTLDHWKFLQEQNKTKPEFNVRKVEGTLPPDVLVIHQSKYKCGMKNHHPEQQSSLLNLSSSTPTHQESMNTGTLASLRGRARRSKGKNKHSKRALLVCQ

SMILES	inhibition
CCc1nnc(NC(=O)c2cc(-c3ccc(C)c(C)c3O)n[nH]2)s1	16.7% (inactive)
CCOc1ccc(-c2noc(-c3nn(-c4cccc(OC)c4)ccc3=O)n2)cc1	72.3% (active)
CC(C(=O)NCCCN1CCOCC1)C1CCN(C(=O)c2cc3ccccc3[nH]2)CC1 (stereo not given)	-0.784% (inactive)
CCn1c(CC(=O)Nc2ccccc2)nnc1SCC(=O)N1CCOCC1	1.1% (inactive)
O=C(Cn1cccc1C(=O)c1ccccc1)NC1CCN(Cc2ccccc2)CC1	-2.81% (inactive)
Cc1c(Cc2ccccc2)sc(NC(=O)c2cccnc2)c1C(N)=O	10.7% (inactive)
CC(=O)Nc1ccc(-n2cnc(C(=O)NCc3ccc(C)cc3)c2)nc1	64.2% (active)
Cc1nn(-c2ccccc2)c(C)c1S(=O)(=O)Nc1ccccc1C(N)=O	7.84% (inactive)
Cc1cccc(NC(=O)Cn2c(C)ccc(NC(=O)Nc3cccc(C)c3)c2=O)c1	14% (inactive)
CC(=O)O[C@H]1C[C@@]23COC(=O)/C=C(\C)CCOC(=O)/C=C/C=C\C(=O)O[C@@H]4C[C@@H](O[C@@H]2C=C1C)[C@@]1(CO1)[C@]43C	-0.539% (inactive)
COc1cccc(-n2nnc(-c3nnc(-c4ccccc4)o3)c2C)c1	54.7% (active)
COc1ccccc1CNC(=O)c1c(O)c2cccnc2n(-c2ccccc2)c1=O	-4.34% (inactive)
COc1ccc(-c2cnc(SCCNC(=O)c3cccc(F)c3)[nH]2)cc1	-3.6% (inactive)
O=C(CN1CCC(c2nc(-c3ccccc3)no2)CC1)Nc1ccccc1	-26.4% (inactive)
Cc1cccc(NC(=O)C2CN(S(C)(=O)=O)c3ccccc3O2)c1C (stereo not given)	-4.9% (inactive)
CN(C)C(=O)C1CN(Cc2cccc(C#N)c2)Cc2ccnn2C1 (stereo not given)	-3.45% (inactive)
Cc1cc(NC2CCCCC2)n2ncc(-c3ccc(Cl)cc3)c2n1	-4.39% (inactive)
O=c1c2cnc(N3CCOCC3)nc2ccn1CCc1ccccc1	71.6% (active)
CC(=O)N1CCN(c2cc(N3CCCCC3)nc(C)n2)CC1	-36.6% (inactive)
COc1cccc(N2CCCN(C(=O)c3ccc4nc(C)[nH]c4c3)CC2)c1	-10.9% (inactive)
O=C(NC1CCCC1)C1c2cc(Br)ccc2OCC(=O)N1C1CCCC1 (stereo not given)	-0.00685% (inactive)
O=C(NCCc1ccccc1)c1ccc2c(=O)n(Cc3ccco3)c(=O)n(Cc3cccc([N+](=O)[O-])c3)c2c1	53.8% (active)

SMILES	inhibition
COc1cccc(C(=O)N2CCN(c3nc(-c4ccc(Cl)cc4)no3)CC2)c1OC	8.11% (inactive)
O=C(COC(=O)C1CCN(S(=O)(=O)c2c(Cl)cccc2Cl)CC1)Nc1ccc2c(c1)CCC2	0.533% (inactive)
O=C(CSc1cn[nH]n1)Nc1ccc(F)c(Cl)c1	0.831% (inactive)
O=C(Cn1cc(S(=O)(=O)Cc2ccccc2Cl)c2ccccc21)N1CCCCCC1	42% (active)
Cc1cc(-c2nnc(SCC(=O)Nc3ccc(Br)c(C)c3)n2N)n[nH]1	23.4% (inactive)
O=C(COc1ccc2ccccc2c1)NCc1nnnn1-c1ccc(Cl)cc1	49.4% (active)
Cc1c(C(=O)NC2CCCCC2)oc2ccccc12	0.0641% (inactive)
CCc1ccc(C(=O)Cn2c(N3CCOCC3)nc3ccccc32)cc1	-2.13% (inactive)
CC1=C(c2ccc(C)cc2)S(=O)(=O)NC1=NCc1cccc(Br)c1	46% (active)
O=C(CNc1ccc(OC2CCCC2)cc1)N1CCNC1=O	11.8% (inactive)
CCc1cc(=O)n(CC(=O)NCc2ccccc2)c(N2CCOCC2)n1	-0.113% (inactive)
Cc1c(Cl)c([N+](=O)[O-])nn1CCCC(=O)NC(C)c1ccccc1 (stereo not given)	-29.5% (inactive)
Cc1nn(-c2ccccc2)c(C)c1S(=O)(=O)N1CCN(c2ccccn2)CC1	-17.2% (inactive)
Cc1nc(NCc2ccco2)nc2c1COCC21CCN(C(=O)C(C)(C)C)C1 (stereo not given)	-22.1% (inactive)
CCS(=O)(=O)n1nc(NCc2ccccc2)nc1NCc1ccccc1	1.97% (inactive)
CNC(=O)[C@@]12CCC3(CCN(C(=O)c4cc(C)on4)CC3)[C@@H]1CN(C)C2	3.02% (inactive)
O=C(Cc1ccccc1Cl)Nc1ccc(N2CCOCC2)cc1	31.6% (active)
CC/C=C\[C@@H]1O[C@H]1C1=C(C)C(=O)C2(O1)C(=O)NC(OC)(C(=O)c1ccccc1)C2O (stereo not given in full)	-4.56% (inactive)
Cc1ccc(C)c(S(=O)(=O)N2CCC(c3nc(C(=O)N(C)C)c(C)o3)CC2)c1	-7.71% (inactive)
O=C1C(O)=C(c2ccc(O)c(O)c2)C(=O)C(O)=C1c1ccccc1	57.3% (active)
Cc1cccc(CNC(=O)C2CCN(c3cnc4nccnc4c3)CC2)c1	-128% (inactive)
O=C(Nc1ccc2c(c1)OCO2)c1sc2cc(Cl)ccc2c1Cl	-7.31% (inactive)

SMILES	inhibition
CN(CC(=O)Nc1ccc(F)cc1Cl)Cc1ccc2c(c1)OCO2	-5.43% (inactive)
O=C(c1ncccn1)N1CCCC1c1ncc(Cc2ccccc2Cl)o1 (stereo not given)	0.408% (inactive)
COc1cccc(C2C(C(=O)Nc3ccccc3C)=C(C)Nc3ncnn32)c1OCc1ccccc1 (stereo not given)	-19.2% (inactive)
Cc1ccccc1N1C(=O)COc2ccc3ccccc3c2C1C(=O)NC1CCCC1 (stereo not given)	-5.8% (inactive)
CC(C)Oc1ccc(CNC(=O)C2CCCN(c3ccc(N4CCOCC4)nn3)C2)cc1 (stereo not given)	-6.08% (inactive)
Cc1cc2nc(Cc3ccccc3)cc(=O)n2[nH]1	-11.5% (inactive)
CC(CCc1ccccc1)NC(=O)/C=C/c1cccc([N+](=O)[O-])c1 (stereo not given)	6.91% (inactive)
CC(C)N1CCN(C(=O)Cn2c(=O)n(-c3ccccc3)c3ncccc32)CC1	-9.73% (inactive)
O=C(c1cnn(-c2ccc(Cl)cc2)n1)c1cccs1	29.5% (inactive)
Cc1sc(NC(=O)c2ccc(S(=O)(=O)N(C)CC3CCCO3)cc2)c(C(N)=O)c1C (stereo not given)	40.5% (active)
O=C(Cn1cccc(-c2nc(-c3ccccc3)no2)c1=O)Nc1ccccc1F	33% (active)
COc1ccc(C(=O)N2CC(=O)N(Cc3ccccc3)CC(O)C2)cc1 (stereo not given)	-3.64% (inactive)
CC(=O)Nc1ccc(-n2cnc(C(=O)N3CCN(c4ccc(C)cc4)CC3)c2)nc1	13.8% (inactive)
Cc1ccc(NC(=O)Cc2sc(Nc3ccc(C)cc3)nc2O)cc1	58.2% (active)
COc1ccc(C(=O)CC(c2ccc(Cl)cc2)S(=O)(=O)c2ccccc2)cc1 (stereo not given)	4.59% (inactive)
Cc1cc(OCC(=O)Oc2ccc(-n3cnnn3)cc2)cc(C)c1Cl	-0.253% (inactive)
Cc1ccc(F)cc1NC(=O)CN(C)Cc1ccc2c(c1)OCO2	1.53% (inactive)
Clc1ccccc1SCc1nc2ccccc2[nH]1	6.98% (inactive)
C[C@]12C(=O)N(c3cccc(C(=O)NCCN4CCOCC4)c3)C(=O)N1CCc1c2[nH]c2ccccc12	-24.6% (inactive)
CC(C)n1ncc2[nH]c(C3CCCN(C(=O)Nc4ccc(F)cc4)C3)nc21 (stereo not given)	-4.82% (inactive)
CNC(=O)c1cnn2c(C3CCCN(c4ncccn4)C3)ccnc12 (stereo not given)	2.6% (inactive)
Cc1ccc(CNC(=O)CC(c2ccccc2)c2ccccc2)cc1	24.3% (inactive)

SMILES	inhibition
CCCCOc1ccc(-c2nnc(-c3ccccc3Br)s2)cc1	4.93% (inactive)
CCc1cccc(C)c1NC(=O)C1=Cc2cc(OC)ccc2OC1	-6.4% (inactive)
COc1ccc(-c2noc(CNC(=O)CCc3ccccc3)n2)cc1OC	8.5% (inactive)
CC(C)(C)C(=O)OCc1noc(-c2ccccc2)n1	16.8% (inactive)
Cc1ccc(C(=O)N(Cc2cc(=O)[nH]c3ccccc23)C(C)C)cc1F	0.00655% (inactive)
CC(C)(C)c1cc2n(n1)CCN(Cc1ccccc1C(F)(F)F)C2	-4.87% (inactive)
Cc1ccc(S(=O)(=O)N2Cc3ccccc3CN3C(=O)NC(=O)C3C2)cc1 (stereo not given)	4.38% (inactive)
CC(C)=CCc1cc(O)ccc1O	4.38% (inactive)
COc1cccc(NC(=O)COC(=O)c2ccc(OC)c(S(=O)(=O)Nc3cc(Cl)c(OC)cc3OC)c2)c1	3.55% (inactive)
COc1cccc(NC(=O)Cn2c(C)cc(C)c2-c2nc(C(C)C)no2)c1	-2.06% (inactive)
Cc1cc(C)c(Cn2cccc2C2=NC(Cc3ccccc3)CO2)c(C)c1 (stereo not given)	7.3% (inactive)
CCc1cccc(C)c1NC(=O)Cn1nc2ccc(C(=O)NCc3ccccc3)cn2c1=O	16.4% (inactive)
CCc1ccc(-n2c(=O)c3ccccc3n(CC(=O)NCCC3=CCCCC3)c2=O)cc1	64.3% (active)
COc1ccc(CCNc2ncnc3c2cnn3Cc2ccccc2)cc1OC	-18.7% (inactive)
O=C(O)c1c2c(nc3ccccc13)/C(=C/c1ccc(F)cc1)CCC2	4.5% (inactive)
Cc1nn(-c2ccccc2)c(C)c1S(=O)(=O)N1CCCCC1	3.01% (inactive)
CN(Cc1cccnc1)Cc1ccc(N2CCC(NC(=O)c3ccc4c(c3)OCO4)CC2)nc1	-12% (inactive)
CCCCn1c(=O)[nH]c2c(c1=O)CCC2	4.26% (inactive)
Cc1ccc(Cn2c(C)c(CNCCC3=CCCCC3)c(C(=O)O)c2C)cc1	7.92% (inactive)

From PubChem BioAssay AID1645855 (Buhrlage Lab, Dana-Farber Cancer Institute and Novartis …, 2021)
